The record followed here is ChEMBL document CHEMBL1961873, “Compounds: GSK PKIS; Assays: Nanosyn kinase panel” (2012).

The target of assay [1] is Serine/threonine-protein kinase pim-2 (Homo sapiens) (UniProt Q9P1W9). As to conditions: at 1 µM.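 Also: each value is a mean of the inhibition measurements against the kinase.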
The target of assay [2] is Serine/threonine-protein kinase pim-3 (Homo sapiens) (UniProt Q86V86). The settings on record: at 0.1 µM.
For assay [3] the target is unchanged. As to conditions: at 1 µM.
Assay [4] deals with T1, MAP kinase-activated protein kinase 5 (Homo sapiens) (UniProt Q8IW41).
T1 sequence (whole entry): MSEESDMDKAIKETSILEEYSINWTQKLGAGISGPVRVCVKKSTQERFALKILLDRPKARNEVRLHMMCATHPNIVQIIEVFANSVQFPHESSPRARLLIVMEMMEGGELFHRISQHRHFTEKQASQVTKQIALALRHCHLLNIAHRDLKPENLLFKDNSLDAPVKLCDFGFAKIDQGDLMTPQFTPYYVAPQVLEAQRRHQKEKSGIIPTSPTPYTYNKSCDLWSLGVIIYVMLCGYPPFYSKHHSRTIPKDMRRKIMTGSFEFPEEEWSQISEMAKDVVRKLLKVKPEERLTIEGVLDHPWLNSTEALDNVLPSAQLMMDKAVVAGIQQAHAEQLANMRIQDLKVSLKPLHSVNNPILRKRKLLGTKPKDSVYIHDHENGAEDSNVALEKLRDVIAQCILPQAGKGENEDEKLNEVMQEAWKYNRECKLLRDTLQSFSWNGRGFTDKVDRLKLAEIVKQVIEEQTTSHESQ
The settings on record: at 0.1 µM.

The target in assay [5] is T1, MAP kinase-activated protein kinase 5 (Homo sapiens). As to conditions: at 1 µM.
The target in assay [6] is Serine/threonine-protein kinase SIK1 (Homo sapiens) (UniProt P57059). As to conditions: at 0.1 µM.
Sequence of Serine/threonine-protein kinase SIK1 (Homo sapiens) (P57059 whole entry): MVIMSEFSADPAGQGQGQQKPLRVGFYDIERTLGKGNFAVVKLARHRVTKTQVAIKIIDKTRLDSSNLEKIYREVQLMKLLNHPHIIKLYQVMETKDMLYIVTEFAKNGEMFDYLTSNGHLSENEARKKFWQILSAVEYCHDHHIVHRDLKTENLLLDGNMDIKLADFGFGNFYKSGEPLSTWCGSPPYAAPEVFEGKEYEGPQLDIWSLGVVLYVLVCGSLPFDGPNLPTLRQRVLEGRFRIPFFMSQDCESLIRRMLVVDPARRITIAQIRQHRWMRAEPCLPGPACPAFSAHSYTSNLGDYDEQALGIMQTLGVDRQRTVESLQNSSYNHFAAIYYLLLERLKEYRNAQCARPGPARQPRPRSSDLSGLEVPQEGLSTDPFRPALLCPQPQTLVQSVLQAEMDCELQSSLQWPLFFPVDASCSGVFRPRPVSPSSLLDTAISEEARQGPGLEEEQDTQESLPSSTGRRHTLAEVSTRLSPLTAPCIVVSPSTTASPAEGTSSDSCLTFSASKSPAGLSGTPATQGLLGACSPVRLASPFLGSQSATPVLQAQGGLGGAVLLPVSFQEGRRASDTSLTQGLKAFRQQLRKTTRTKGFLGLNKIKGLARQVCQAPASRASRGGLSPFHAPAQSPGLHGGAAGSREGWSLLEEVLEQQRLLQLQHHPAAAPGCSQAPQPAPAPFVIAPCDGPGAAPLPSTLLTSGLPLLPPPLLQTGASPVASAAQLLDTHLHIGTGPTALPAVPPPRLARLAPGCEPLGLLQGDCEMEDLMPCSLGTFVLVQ
The target is the same in assay [7]. The settings on record: at 1 µM.
Assay [8] concerns the target Serine/threonine-protein kinase SIK2 (Homo sapiens) (UniProt Q9H0K1). As to conditions: at 0.1 µM.
Assay [9] shares this target. As to conditions: at 1 µM.
In assay [10] the target is T2, Serine/threonine-protein kinase TBK1 (Homo sapiens) (UniProt Q9UHD2).
T2 sequence (whole entry): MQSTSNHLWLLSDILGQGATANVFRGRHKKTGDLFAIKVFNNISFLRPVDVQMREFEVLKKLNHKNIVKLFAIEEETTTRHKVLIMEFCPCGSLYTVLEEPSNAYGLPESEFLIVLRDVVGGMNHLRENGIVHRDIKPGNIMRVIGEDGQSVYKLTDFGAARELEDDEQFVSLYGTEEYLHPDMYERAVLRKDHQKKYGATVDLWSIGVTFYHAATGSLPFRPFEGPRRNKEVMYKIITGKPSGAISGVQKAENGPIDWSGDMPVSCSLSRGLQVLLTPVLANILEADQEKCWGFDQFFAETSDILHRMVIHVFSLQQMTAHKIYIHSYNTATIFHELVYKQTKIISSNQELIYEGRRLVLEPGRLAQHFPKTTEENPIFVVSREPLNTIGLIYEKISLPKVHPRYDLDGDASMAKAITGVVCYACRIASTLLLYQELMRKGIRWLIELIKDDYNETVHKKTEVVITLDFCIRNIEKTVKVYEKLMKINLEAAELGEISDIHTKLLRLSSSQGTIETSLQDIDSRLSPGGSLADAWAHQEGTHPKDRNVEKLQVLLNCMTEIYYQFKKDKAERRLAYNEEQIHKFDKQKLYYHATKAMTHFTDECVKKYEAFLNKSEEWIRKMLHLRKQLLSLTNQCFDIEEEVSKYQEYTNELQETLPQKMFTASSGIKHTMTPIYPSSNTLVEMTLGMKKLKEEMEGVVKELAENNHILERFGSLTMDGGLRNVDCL
As to conditions: at 0.1 µM.

For assay [11], the target named is T2, Serine/threonine-protein kinase TBK1 (Homo sapiens). As to conditions: at 1 µM.
The target in assay [12] is T3, Testis-specific serine/threonine-protein kinase 1 (Homo sapiens) (UniProt Q9BXA7).
T3 sequence (whole entry): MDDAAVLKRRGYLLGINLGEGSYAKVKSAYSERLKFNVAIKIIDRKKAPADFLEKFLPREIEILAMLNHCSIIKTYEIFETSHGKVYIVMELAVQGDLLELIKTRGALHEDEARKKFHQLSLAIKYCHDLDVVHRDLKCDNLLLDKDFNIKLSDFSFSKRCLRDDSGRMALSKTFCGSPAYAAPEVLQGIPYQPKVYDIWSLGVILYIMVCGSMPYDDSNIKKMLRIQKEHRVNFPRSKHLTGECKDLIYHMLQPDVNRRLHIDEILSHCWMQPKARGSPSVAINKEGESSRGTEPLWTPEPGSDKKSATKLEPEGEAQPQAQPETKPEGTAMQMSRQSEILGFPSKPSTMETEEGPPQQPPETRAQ
The settings on record: at 0.1 µM.

The target of assay [13] is T3, Testis-specific serine/threonine-protein kinase 1 (Homo sapiens). The settings on record: at 1 µM.
Assay [14] has as its target T4, Testis-specific serine/threonine-protein kinase 2 (Homo sapiens) (UniProt Q96PF2).
T4 sequence (whole entry): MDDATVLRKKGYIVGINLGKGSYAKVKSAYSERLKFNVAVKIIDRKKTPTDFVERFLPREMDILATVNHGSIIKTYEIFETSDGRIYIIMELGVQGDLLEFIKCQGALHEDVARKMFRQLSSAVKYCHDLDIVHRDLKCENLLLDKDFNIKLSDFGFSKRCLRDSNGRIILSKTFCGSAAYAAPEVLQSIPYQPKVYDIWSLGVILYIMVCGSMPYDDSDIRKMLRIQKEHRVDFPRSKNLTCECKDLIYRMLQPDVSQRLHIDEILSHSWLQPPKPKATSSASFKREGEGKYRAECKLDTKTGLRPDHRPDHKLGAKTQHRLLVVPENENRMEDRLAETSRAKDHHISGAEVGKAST
The settings on record: at 0.1 µM.

For assay [15], the target named is T4, Testis-specific serine/threonine-protein kinase 2 (Homo sapiens). The settings on record: at 1 µM.
In assay [16] the target is Casein kinase I isoform alpha (Homo sapiens) (UniProt P48729). The settings on record: at 0.1 µM.
Sequence of Casein kinase I isoform alpha (Homo sapiens) (P48729 2-337 limits assumed): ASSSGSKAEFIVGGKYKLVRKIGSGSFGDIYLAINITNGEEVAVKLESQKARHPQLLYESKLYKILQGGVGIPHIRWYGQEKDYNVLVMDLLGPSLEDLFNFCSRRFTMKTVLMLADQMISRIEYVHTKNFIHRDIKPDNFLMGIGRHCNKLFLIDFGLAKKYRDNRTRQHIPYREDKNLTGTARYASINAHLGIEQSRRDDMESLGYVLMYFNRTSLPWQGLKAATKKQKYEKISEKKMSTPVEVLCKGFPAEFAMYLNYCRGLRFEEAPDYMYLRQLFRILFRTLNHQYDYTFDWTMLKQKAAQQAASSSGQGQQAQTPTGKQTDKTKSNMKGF
The target is the same in assay [17]. As to conditions: at 1 µM.
For assay [18], the target named is Casein kinase I isoform gamma-1 (Homo sapiens) (UniProt Q9HCP0). As to conditions: at 0.1 µM.
Sequence of Casein kinase I isoform gamma-1 (Homo sapiens) (Q9HCP0 whole entry, looked up, canonical isoform): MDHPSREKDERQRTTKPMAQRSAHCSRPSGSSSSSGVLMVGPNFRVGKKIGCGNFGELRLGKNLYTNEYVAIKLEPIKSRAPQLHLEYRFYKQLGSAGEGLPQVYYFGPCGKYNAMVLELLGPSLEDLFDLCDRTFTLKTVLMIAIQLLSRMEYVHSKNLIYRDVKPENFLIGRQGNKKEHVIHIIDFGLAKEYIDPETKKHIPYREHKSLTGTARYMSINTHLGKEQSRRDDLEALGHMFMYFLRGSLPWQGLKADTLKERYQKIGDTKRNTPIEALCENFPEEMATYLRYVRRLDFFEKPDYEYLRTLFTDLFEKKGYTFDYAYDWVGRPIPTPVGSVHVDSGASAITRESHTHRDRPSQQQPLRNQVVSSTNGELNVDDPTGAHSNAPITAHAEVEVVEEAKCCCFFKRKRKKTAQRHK
The target is the same in assay [19]. The settings on record: at 1 µM.
Assay [20] concerns the target Casein kinase I isoform gamma-2 (Homo sapiens) (UniProt P78368). The settings on record: at 0.1 µM.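 Also: values are mean inhibition figures reported as part of the GSK PKIS dataset.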

Sequence of Serine/threonine-protein kinase pim-2 (Homo sapiens) (Q9P1W9 whole entry, looked up): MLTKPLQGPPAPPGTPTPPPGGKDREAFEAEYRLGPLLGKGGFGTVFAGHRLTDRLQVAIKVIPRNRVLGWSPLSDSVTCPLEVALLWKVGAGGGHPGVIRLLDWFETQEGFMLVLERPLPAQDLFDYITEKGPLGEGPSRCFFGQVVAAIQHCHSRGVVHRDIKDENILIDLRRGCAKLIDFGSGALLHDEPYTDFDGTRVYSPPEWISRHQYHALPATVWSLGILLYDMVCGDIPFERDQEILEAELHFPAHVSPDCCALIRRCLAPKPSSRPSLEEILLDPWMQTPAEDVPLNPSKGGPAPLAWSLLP
Sequence of Casein kinase I isoform gamma-2 (Homo sapiens) (P78368 whole entry, looked up, canonical isoform): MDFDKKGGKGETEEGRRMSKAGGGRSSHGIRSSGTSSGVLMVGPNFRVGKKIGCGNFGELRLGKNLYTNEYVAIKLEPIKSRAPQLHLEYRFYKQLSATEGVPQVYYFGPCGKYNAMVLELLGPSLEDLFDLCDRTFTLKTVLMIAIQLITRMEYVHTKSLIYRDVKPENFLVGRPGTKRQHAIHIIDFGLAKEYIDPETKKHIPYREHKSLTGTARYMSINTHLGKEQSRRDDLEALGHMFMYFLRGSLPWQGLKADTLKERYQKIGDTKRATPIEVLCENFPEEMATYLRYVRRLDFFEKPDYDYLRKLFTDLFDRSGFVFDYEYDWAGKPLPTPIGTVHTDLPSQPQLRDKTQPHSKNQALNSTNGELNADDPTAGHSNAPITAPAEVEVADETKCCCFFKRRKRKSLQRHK
Sequence of Serine/threonine-protein kinase SIK2 (Homo sapiens) (Q9H0K1 whole entry, looked up): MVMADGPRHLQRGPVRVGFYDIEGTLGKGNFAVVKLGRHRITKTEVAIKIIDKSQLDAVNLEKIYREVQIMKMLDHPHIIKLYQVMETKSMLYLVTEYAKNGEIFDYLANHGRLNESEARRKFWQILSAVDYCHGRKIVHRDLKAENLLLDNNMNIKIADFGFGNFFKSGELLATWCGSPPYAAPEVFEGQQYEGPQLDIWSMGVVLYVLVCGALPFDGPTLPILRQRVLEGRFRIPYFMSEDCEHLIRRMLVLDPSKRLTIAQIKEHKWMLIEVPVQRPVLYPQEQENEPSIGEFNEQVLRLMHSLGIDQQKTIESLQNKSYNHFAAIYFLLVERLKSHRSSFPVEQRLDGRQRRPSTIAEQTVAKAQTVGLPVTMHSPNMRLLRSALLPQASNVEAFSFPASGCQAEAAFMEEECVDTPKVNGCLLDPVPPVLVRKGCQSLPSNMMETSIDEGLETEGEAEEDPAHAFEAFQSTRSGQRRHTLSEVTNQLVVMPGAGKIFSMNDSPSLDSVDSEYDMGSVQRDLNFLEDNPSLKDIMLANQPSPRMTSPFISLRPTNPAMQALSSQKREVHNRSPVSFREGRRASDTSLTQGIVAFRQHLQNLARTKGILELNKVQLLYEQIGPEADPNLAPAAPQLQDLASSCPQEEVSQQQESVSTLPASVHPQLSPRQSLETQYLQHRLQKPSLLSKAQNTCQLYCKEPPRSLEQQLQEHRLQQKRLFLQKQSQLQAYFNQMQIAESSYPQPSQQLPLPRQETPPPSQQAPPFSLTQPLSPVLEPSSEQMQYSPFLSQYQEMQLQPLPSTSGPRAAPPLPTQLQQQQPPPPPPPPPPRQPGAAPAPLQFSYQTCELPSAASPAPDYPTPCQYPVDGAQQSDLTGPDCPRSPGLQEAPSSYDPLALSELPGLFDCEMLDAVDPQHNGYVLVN

As usually defined, the inhibition is the drop in the measured response relative to a control, in per cent. As for `NS(=O)(=O)c1ccc(N/N=C2\C(=O)Nc3ccc(Cl)cc32)cc1`, the inhibition is 2.1% in [1]; 0.5% in assay [2]; 4.86% in assay [3]; 1.31% in assay [4]; 3.24% in assay [5]; 3.88% in [6]. Further, the inhibition in assay [7] amounted to 10.9%; in assay [8], 3.51%; in assay [9], 10.6%; in [10], 2.27%; in assay [11], 9.93%; in assay [12] it was 4.37%. Moreover, the inhibition in [13] stood at 6.32%; in [14], 3.29%; in [15] it was 2.98%; in assay [16] it was 3.27%; in assay [17], 4.21%; in assay [18], 2.59%. Besides, the inhibition amounted to 3.4% in [19] and 2.56% in assay [20].

With `Cc1ccc(O)cc1Nc1ccnc2ccc(S(C)(=O)=O)cc12`, the inhibition was 0.8% in [1]; 0.69% in assay [2]; 1.04% in [3]; 2.48% in assay [4]; 2.77% in assay [5]; 47.2% in assay [6]. The inhibition in assay [7] was found to be 89.6%; in assay [8], 15.8%; in assay [9], 52.6%; in [10], 2.4%; in assay [11], 9.14%; in [12], 3.95%. The inhibition in assay [13] came to 4.63%; in [14], 2.41%; in assay [15], 3.33%; in assay [16], 11.9%; in assay [17], 43.8%; in assay [18], 4.05%. The figures for the inhibition in assay [19] and in assay [20] were 7.45% and 4.13%, respectively.

As to `Cc1ccc(NC(=O)CC2CC2)cc1-c1ccc(C(=O)NCC2CC2)cc1`, the inhibition was 0.37% in assay [1]; 0.23% in assay [2]; 1.25% in assay [3]; 1.21% in assay [4]; 1.26% in assay [5]; 3.64% in assay [6]. Also, the inhibition in assay [7] was determined as 9.75%; in [8], 5.46%; in assay [9], 4.87%; in [10], 2.81%; in [11] it was 5.71%; in assay [12], 3.65%. The inhibition amounted to 2.94% in assay [13]; 2.59% in assay [14]; 1.29% in assay [15]; 7.12% in assay [16]; 3.9% in assay [17]; 1.42% in assay [18]. In addition, the inhibition in assay [19] came out at 2.32%; in assay [20], 2.95%.

Take `Cc1ccc(Nc2ccnc(Nc3cccc(C(N)=O)c3)n2)cc1O`: the inhibition in assay [1] is -3.06%; in [2] it was 0.18%; in assay [3], 1.91%; in assay [4], 1.13%; in assay [5], 1.29%; in assay [6] it was 29.8%. Moreover, the inhibition is 80.2% in assay [7]; 13.1% in assay [8]; 53.5% in assay [9]; 2.74% in assay [10]; 19.6% in assay [11]; 3.41% in assay [12]. Moreover, the inhibition in [13] was 5.19%; in assay [14], 1.39%; in assay [15], 1.65%; in [16] it was 1.66%; in assay [17], 4.05%; in [18], -1.2%. Besides, the inhibition in assay [19] is 1.43%; in assay [20], -1.06%.

`NC(=O)c1cccc(Nc2nccc(Nc3cccc(F)c3)n2)c1`: the inhibition in assay [1] was 0.31%; in [2], 0.13%; in assay [3], 2%; in assay [4] it was 0.33%; in assay [5] it was -0.56%; in [6] it was 9.14%. The inhibition in assay [7] was 37%; in assay [8] it was 7.47%; in [9], 25.1%; in assay [10], 1.55%; in assay [11], 6.93%; in [12], -0.18%. Besides, the inhibition in assay [13] was 0.75%; in assay [14] it was 0.59%; in assay [15], -0.96%; in [16], -0.75%; in assay [17] it was 1.32%; in assay [18], 0.88%. Moreover, the inhibition was found to be 1.67% in [19] and 0.97% in assay [20].

As to `CCn1c(-c2nonc2N)nc2c(C#CC(C)(C)O)nc(OCCNC)cc21`, the inhibition turned out to be 1.04% in assay [1]; 0.16% in [2]; 3.51% in assay [3]; 1.21% in assay [4]; 1.03% in assay [5]; 6.97% in [6]. In addition, the inhibition in assay [7] turned out to be 10.6%; in assay [8], 3.14%; in assay [9], 9.54%; in assay [10], 3.53%; in assay [11] it was 8.57%; in [12], 5.86%. Besides, the inhibition in assay [13] turned out to be 18%; in [14] it was 1.75%; in [15] it was 2.65%; in assay [16], 3.87%; in assay [17], 8.13%; in assay [18], 3.33%. Further, the inhibition in assay [19] was found to be 4.48%; in assay [20] it was 3.26%.
